Luc counter – counter-screen: inhibitors of Kinase-Glo firefly luciferase. Q27757. Kinase-Glo luciferase, ATP luminescence, 8 min. Potency, µM (titrated, usually from 38.3 µM), hits mostly inhibitors. 200,000 compounds, 0.28% hits; further: nearly all actives have a fitted effect of over 60% in size
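Kinase-Glo luciferase light output from ATP and luciferin was measured with 10 uM ATP, within the enzyme's linear range. Buffer: 50 mM imidazole pH 7.2, 50 mM KCl, 7 mM MgCl2, 0.01% Tween 20, 0.05% BSA; luminescence read after 8 min at ambient temperature.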
ELG1 genotox – genotoxicity induction in ELG1-luciferase HEK293T cells | HEK293T ELG1-luciferase reporter, luminescence, 16 h | Potency, µM (doses to about 46 µM), most hits filed as activators | 330,000 compounds, 1.3% hits | AID 504466; further: nearly all actives have a fitted effect of over 60% in size
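After overnight (16 hr) compound treatment at 37 °C, ELG1-luciferase HEK293T cells were lysed with ONE-Glo; luminescence quantified 30 min later at room temperature.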
NPC1 prom act – activators of NPC1 promoter | 320,000 compounds, 2.4% hits | Potency, µM (top dose mostly 9.22 µM), actives largely listed as activators | Huh7 NPC1 promoter luciferase reporter, 24 h; further: nearly all actives have a fitted effect of over 60% in size
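Cells: Huh7 expressing luciferase under the NPC1 promoter, 1500/well. Seeded 2 h, compound added, incubated 24 h at 37 °C. Luciferase reagent, 10 min ambient, then luminescence.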
SMN2 splice enh – SMN2 splice variant enhancement | HEK293 SMN2-luciferase splicing reporter, luminescence, 30-36 h | Potency, µM (titrated, usually from 46.1 µM), hits mostly activators | 210,000 compounds, 2.8% hits; further: nearly all actives have a fitted effect of over 55% in size
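HEK293 cells carry an SMN2 […]–luciferase reporter in which exon 7 inclusion puts luciferase in frame. Cells were plated 10-12 h before compound addition, then incubated 30-36 h at 37C. ONE-Glo luminescence was read; sodium butyrate at 4.5 mM final served as control.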
FLuc modulator – firefly luciferase modulation, counter-screen for miR-21 project; P08659; purified FLuc, Km substrates, luminescence inhibition; Potency, µM (highest dose often 57.5 µM), hits mostly inhibitors; 360,000 compounds, 6.9% hits; further: nearly all actives have a fitted effect of over 55% in size
Target sequence (P08659 whole entry, looked up): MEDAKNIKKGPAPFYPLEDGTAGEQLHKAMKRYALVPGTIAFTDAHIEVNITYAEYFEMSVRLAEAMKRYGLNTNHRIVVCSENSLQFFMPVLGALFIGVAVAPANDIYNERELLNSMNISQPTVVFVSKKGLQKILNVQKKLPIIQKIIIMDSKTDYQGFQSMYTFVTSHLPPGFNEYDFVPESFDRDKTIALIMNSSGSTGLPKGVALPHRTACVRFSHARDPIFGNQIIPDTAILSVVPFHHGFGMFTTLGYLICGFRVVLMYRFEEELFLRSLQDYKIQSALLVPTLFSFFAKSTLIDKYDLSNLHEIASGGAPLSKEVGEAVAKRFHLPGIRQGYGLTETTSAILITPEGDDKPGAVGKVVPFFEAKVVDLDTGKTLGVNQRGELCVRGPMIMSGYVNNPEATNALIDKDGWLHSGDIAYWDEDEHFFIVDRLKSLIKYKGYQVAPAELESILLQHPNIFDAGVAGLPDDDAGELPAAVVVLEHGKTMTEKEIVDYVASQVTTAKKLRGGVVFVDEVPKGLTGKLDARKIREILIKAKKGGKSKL
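Purified P. pyralis luciferase, 10 nM final, with Km-level 10 uM D-luciferin and 10 uM ATP in 50 mM Tris acetate pH 7.5, 10 mM Mg acetate, 0.01% Tween-20, 0.05% BSA; 6-point qHTS titration about 60 µM downward; luminescence read.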
Rab9 promoter act – activates the Rab9 promoter; Huh7 Rab9 promoter-luciferase reporter, luminescence, 24 h; Potency, µM (doses to about 9.22 µM), usual class: activators; 320,000 compounds, 2.8% hits; AID 485297; further: nearly all actives have a fitted effect of over 60% in size
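Luminescence read-out: Huh7 cells stably expressing Rab9-luciferase, treated 24 h with compound at 37 °C, then lysed with luciferase reagent for 10 min at ambient before reading.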
Of the large screens only hits and unclear results are named; the others gave an inactive call. An excerpt weighted towards active compounds, which were near 7.3% of everything screened. The call rests on the fitted dose curve; in most records, active means well fitted curve in the direction sought with a large enough effect; inconclusive means small, poorly fitted or top-dose-only effect, or another doubt; inactive means no such curve, though single readings can be large; an effect the other way counts as inactive or inconclusive.

COc1ccc(Cc2nc(C(=O)Nc3ccc(OC)cc3)cs2)cc1	ELG1 genotox inconclusive, FLuc modulator 24µM
CC(C)C[C@@H](CSc1ccc(Br)cc1)N1CCN(CC(C)C)CCC1=O	NPC1 prom act inconclusive, FLuc modulator 15.1µM (no result: Luc counter, SMN2 splice enh)
CCc1cnc2c(c1SCC(=O)Nc1ccc(Cl)cc1)c(=O)n(C)c(=O)n2C	none (no result: Luc counter, ELG1 genotox, NPC1 prom act, SMN2 splice enh, Rab9 promoter act)
O=C(CN1C(=O)S/C(=C/C=C/c2ccccc2)C1=O)Nc1ccc(C(=O)O)cc1	FLuc modulator 4.78µM
Nc1ccc(-c2nc3ncccc3o2)c(Cl)c1	ELG1 genotox 10µM, NPC1 prom act 2µM, SMN2 splice enh 13µM, FLuc modulator 4.8µM, Rab9 promoter act 3.2µM
C[C@@]12C=CC(=O)C=C1CC[C@H]1[C@H]3CC[C@](O)(C(=O)CO)[C@]3(C)CC(=O)[C@@H]12	none (no result: ELG1 genotox, NPC1 prom act, FLuc modulator, Rab9 promoter act)
Nc1nn(-c2ccccc2)c(N)c1N=Nc1ccccc1	ELG1 genotox 14.6µM, NPC1 prom act inconclusive, SMN2 splice enh 8.91µM, FLuc modulator 3.01µM, Rab9 promoter act inconclusive
COc1ccc(CNC(=O)c2cc3c(=O)n(Cc4cccs4)ccc3nc2C)cc1	none (no result: Luc counter, ELG1 genotox, NPC1 prom act, SMN2 splice enh, Rab9 promoter act)
O=C(N/N=C/c1cccc(Oc2ccccc2)c1)c1cccc(O)c1	FLuc modulator 16.9µM (no result: Luc counter, SMN2 splice enh)
COc1ccccc1N=Nc1c(C)[nH][nH]c1=O	FLuc modulator inconclusive (no result: Luc counter, SMN2 splice enh)
COC(=O)c1ccc(NC(=O)CN2C(=O)c3ccccc3S2(=O)=O)cc1	none (no result: Luc counter, SMN2 splice enh)
CC(=O)Nc1ccc(S(=O)(=O)NCc2cccn2Cc2cccc(C)c2)cc1	none (no result: Luc counter, ELG1 genotox, NPC1 prom act, SMN2 splice enh, Rab9 promoter act)
Cc1ccc(S(=O)(=O)Nc2cccc(-c3ccc(N4CCCCCC4)nn3)c2)cc1C	ELG1 genotox inconclusive, NPC1 prom act inconclusive, FLuc modulator 6µM, Rab9 promoter act 3.2µM (no result: Luc counter, SMN2 splice enh)
NS(=O)(=O)c1ccc(NC(=O)c2ccc(-c3ccccc3)cc2)cc1	none
CCc1ccccc1NC(=O)c1cnc2scc(C)n2c1=O	SMN2 splice enh inconclusive, FLuc modulator inconclusive
NS(=O)(=O)c1ccc(C(=O)Nc2ccc(-c3nc4cccnc4s3)cc2)cc1	ELG1 genotox inconclusive, NPC1 prom act 1.4µM, FLuc modulator 12µM, Rab9 promoter act 1.4µM (no result: Luc counter, SMN2 splice enh)
O=C(O)C[n+]1ccccc1	none (no result: ELG1 genotox, NPC1 prom act, FLuc modulator, Rab9 promoter act)
Oc1cc(O)c2c(c1)O[C@H](c1ccc(O)c(O)c1)[C@@H](O)[C@@H]2c1c(O)cc(O)c2c1O[C@@H](c1ccc(O)c(O)c1)[C@H](O)C2	none (no result: ELG1 genotox, NPC1 prom act, FLuc modulator, Rab9 promoter act)
O=C(c1ccc(OC(F)(F)F)cc1)c1ncc[nH]1	ELG1 genotox inconclusive, NPC1 prom act inconclusive, FLuc modulator inconclusive, Rab9 promoter act 3.55µM (no result: Luc counter, SMN2 splice enh)
Nc1cccc2cc(S(=O)(=O)Nc3ccc(C(=O)O)cc3)ccc12	none (no result: ELG1 genotox, NPC1 prom act, FLuc modulator, Rab9 promoter act)
COc1ccc(NC(=O)COc2ccc3c(c2)OCO3)cc1	FLuc modulator inconclusive (no result: Luc counter, SMN2 splice enh)
Nc1ccc(-c2nc3ncccc3o2)c(O)c1	ELG1 genotox inconclusive, NPC1 prom act 2.8µM, FLuc modulator 12µM, Rab9 promoter act 4µM (no result: Luc counter, SMN2 splice enh)
COc1ccc(-c2nc(SCC(=O)NC3CCCC3)c(-c3ccccc3)[nH]2)cc1OC	FLuc modulator 19µM (no result: Luc counter, ELG1 genotox, NPC1 prom act, Rab9 promoter act)
O=P(O)(CCP(=O)(O)c1ccccc1)c1ccccc1	none (no result: ELG1 genotox, NPC1 prom act, FLuc modulator, Rab9 promoter act)
COc1ccc(CCNC(=O)CCc2c(C)c3cc4c(C)coc4c(C)c3oc2=O)cc1OC	none (no result: Luc counter, ELG1 genotox, NPC1 prom act, Rab9 promoter act)
CN(C(=O)CC(=O)Nc1ccc2nc3n(c(=O)c2c1)CCCCC3)c1ccccc1F	none (no result: Luc counter, ELG1 genotox, NPC1 prom act, Rab9 promoter act)
CC(C)c1ccc(/C=C/C(=O)NCCCc2ccccc2)cc1	FLuc modulator inconclusive
COC(=O)c1cccc(-c2noc(-c3ccccc3F)n2)c1	ELG1 genotox inconclusive, NPC1 prom act inconclusive, FLuc modulator 1.7µM, Rab9 promoter act 0.28µM (no result: Luc counter, SMN2 splice enh)
COc1ccc(-c2n[nH]c(C)c2-c2cc(OC)ccc2O)cc1	none
O=C(N/N=C/c1c[nH]c2ccccc12)c1ccc(Cl)cc1	NPC1 prom act inconclusive, FLuc modulator 7.6µM, Rab9 promoter act inconclusive (no result: Luc counter, SMN2 splice enh)
CC1CCCCN1C(=O)c1ccc2c(c1)N(Cc1ccc(Cl)cc1)C(=O)c1ccccc1S2=O (stereo unspecified)	none (no result: Luc counter, ELG1 genotox, NPC1 prom act, Rab9 promoter act)
CCc1c(O)c2c(c(O)c1C(C)=O)C(=O)c1c(cc(O)c(C(=O)O)c1C(=O)O)C2=O	none (no result: ELG1 genotox, NPC1 prom act, FLuc modulator, Rab9 promoter act)
Cn1ccc2cc(-c3ccc4ncnc(NCc5cccc(F)c5)c4c3)ccc21	FLuc modulator inconclusive (no result: Luc counter, ELG1 genotox, SMN2 splice enh)
c1ccc2c(c1)oc1c(N3CCN(Cc4ccc5c(c4)OCO5)CC3)ncnc12	ELG1 genotox 18.4µM, FLuc modulator 16.9µM
O=C(Nc1nc2ccccc2[nH]1)c1cccs1	Luc counter inconclusive, ELG1 genotox inconclusive, NPC1 prom act 1.26µM, SMN2 splice enh 3.55µM, FLuc modulator 4.78µM, Rab9 promoter act 1.26µM
CCc1ccc(C2C(C(=O)Nc3ccccc3OC)=C(C)Nc3nc(SCc4ccccc4)nn32)cc1 (stereo unspecified)	none (no result: Luc counter, ELG1 genotox, NPC1 prom act, Rab9 promoter act)
Cn1c(=O)c(C(=O)Nc2cnccn2)c(O)c2ccccc21	SMN2 splice enh 12.6µM, Rab9 promoter act inconclusive
O=C(/C=C\Nc1ccc2c(c1)OCO2)c1ccc2c(c1)OCO2	Luc counter inconclusive, ELG1 genotox 2.3µM, NPC1 prom act 4µM, SMN2 splice enh inconclusive, FLuc modulator 0.13µM, Rab9 promoter act 0.79µM
Cc1ccc(S(=O)(=O)CCC(=O)Nc2ccc3nc(C)sc3c2)cc1	none
CCN(CC)c1ccc(N=Cc2ccc([N+](=O)[O-])o2)cc1	FLuc modulator 6.75µM
O=C1C=C(Nc2ccc(O)cc2)C(=O)c2ccccc21	ELG1 genotox inconclusive, FLuc modulator 5.4µM, Rab9 promoter act inconclusive (no result: Luc counter, SMN2 splice enh)

Screens as filed in PubChem BioAssay.
